# Test results taken from the supplement of paper PMC11732987, “Enantioselective OTUD7B fragment discovery through chemoproteomics screening and high-throughput optimisation” (Communications Chemistry, 2025).
# A number with no mark means an inactive call.
# What was measured:
# Test in all cases: log2 ratio of Biotin-Ahx-Ub-VS probe labelling (fragment/DMSO); higher = less target engagement (more negative = stronger competition), active = hit call of the paper (q ≤ 0.05, log2 ratio ≤ -1)
# Details in all cases: compound concentration: 200 uM; treatment time: 3 h
# [1] = molecular target: T1, USP19 (UniProt O94966)
# T1 sequence (whole entry): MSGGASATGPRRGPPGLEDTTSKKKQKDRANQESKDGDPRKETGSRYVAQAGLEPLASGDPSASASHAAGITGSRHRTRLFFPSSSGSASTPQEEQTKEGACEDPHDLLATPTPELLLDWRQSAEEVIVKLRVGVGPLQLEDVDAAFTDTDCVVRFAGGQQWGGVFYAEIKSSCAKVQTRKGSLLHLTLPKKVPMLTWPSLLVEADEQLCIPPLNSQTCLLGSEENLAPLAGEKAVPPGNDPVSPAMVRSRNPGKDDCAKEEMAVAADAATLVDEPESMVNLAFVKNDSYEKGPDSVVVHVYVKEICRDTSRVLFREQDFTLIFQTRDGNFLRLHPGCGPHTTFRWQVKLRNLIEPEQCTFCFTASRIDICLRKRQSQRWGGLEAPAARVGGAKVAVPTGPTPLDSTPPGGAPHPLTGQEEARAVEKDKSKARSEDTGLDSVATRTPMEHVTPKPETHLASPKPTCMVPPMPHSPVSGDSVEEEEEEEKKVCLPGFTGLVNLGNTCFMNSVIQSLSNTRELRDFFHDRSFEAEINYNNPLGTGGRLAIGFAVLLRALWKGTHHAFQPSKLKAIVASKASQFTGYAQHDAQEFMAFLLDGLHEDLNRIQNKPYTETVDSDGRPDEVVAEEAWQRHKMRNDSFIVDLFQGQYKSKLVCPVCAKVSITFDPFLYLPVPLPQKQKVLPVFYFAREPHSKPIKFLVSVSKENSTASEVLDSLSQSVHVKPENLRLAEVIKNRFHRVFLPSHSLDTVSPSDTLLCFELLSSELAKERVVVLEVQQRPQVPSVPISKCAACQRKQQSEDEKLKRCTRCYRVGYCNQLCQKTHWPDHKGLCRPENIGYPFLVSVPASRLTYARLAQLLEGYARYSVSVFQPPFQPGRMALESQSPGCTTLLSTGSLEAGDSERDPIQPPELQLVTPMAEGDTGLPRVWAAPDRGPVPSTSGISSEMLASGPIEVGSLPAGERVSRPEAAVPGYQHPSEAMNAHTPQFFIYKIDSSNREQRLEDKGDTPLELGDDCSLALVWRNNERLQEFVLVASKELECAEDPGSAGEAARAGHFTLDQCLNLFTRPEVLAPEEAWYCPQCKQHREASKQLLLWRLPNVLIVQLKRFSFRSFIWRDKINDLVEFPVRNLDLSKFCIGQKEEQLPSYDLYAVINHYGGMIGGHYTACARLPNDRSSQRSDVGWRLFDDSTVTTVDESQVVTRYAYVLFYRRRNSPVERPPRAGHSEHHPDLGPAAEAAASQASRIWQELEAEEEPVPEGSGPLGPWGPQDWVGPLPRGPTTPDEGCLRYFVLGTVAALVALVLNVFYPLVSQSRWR
# Summary of the method: (§1)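 HEK293T lysate (495 µg per sample, in Tris/CHAPS/IGEPAL buffer with protease inhibitors) was treated in triplicate with fragment at 200 µM or with DMSO for 3 h. It was then treated with Biotin-Ahx-Ub-VS (0.5 µM final) for 1 h. Labelled DUBs were NeutrAvidin-enriched, digested with LysC and trypsin, and run by diaPASEF LC-MS/MS. Spectronaut label-free quantities were global-median-normalised. Values are average log2 ratios fragment/DMSO by unpaired t-test, using proteins with ≥2 unique peptides.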
# [2] = molecular target: T2, USP22 (UniProt Q9UPT9)
# T2 sequence (whole entry): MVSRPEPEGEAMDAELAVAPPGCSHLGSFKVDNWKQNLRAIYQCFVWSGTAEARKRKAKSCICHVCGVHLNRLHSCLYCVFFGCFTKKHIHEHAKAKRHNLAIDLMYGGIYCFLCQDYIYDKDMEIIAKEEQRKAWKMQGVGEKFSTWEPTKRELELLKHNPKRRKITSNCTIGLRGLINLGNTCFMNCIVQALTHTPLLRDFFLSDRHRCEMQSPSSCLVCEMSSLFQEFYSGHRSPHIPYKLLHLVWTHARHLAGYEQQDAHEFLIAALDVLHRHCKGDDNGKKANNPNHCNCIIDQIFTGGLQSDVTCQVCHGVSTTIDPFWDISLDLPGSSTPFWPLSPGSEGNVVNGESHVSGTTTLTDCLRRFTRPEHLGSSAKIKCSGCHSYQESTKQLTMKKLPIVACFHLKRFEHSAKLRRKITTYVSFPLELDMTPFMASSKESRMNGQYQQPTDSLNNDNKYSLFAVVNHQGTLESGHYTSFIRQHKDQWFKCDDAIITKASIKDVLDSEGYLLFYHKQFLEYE
# Summary of the method: as §1
# [3] = molecular target: USP24 (UniProt Q9UPU5)
# Summary of the method: as §1
# [4] = molecular target: T3, USP25 (UniProt Q9UHP3)
# T3 sequence (whole entry): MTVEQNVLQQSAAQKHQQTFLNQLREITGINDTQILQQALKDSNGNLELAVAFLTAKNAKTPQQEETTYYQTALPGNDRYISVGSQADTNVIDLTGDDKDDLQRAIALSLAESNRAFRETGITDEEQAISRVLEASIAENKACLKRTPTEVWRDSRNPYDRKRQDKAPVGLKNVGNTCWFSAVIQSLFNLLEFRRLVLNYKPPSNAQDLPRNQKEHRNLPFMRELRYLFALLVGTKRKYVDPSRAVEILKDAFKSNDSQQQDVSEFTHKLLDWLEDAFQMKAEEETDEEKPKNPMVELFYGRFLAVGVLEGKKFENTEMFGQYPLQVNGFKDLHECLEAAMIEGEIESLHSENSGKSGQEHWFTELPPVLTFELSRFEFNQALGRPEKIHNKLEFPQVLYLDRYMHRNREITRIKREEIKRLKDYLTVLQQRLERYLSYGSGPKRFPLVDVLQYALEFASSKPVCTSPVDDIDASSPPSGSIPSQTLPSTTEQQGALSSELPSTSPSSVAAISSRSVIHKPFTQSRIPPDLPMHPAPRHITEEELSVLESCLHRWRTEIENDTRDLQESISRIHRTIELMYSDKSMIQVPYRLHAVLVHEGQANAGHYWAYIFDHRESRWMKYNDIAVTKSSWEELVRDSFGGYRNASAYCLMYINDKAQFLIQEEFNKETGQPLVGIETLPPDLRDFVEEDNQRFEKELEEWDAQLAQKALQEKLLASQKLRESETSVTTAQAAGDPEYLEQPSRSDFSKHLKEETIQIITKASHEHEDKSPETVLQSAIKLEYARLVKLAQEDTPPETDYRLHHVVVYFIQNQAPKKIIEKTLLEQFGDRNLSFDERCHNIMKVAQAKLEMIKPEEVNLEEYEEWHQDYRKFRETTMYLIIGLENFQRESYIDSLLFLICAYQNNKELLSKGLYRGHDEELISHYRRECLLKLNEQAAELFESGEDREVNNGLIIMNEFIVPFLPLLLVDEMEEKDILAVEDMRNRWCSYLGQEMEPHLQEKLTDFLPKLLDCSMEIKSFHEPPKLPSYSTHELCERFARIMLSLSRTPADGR
# Summary of the method: as §1
# [5] = molecular target: T4, USP28 (UniProt Q96RU2)
# T4 sequence (whole entry): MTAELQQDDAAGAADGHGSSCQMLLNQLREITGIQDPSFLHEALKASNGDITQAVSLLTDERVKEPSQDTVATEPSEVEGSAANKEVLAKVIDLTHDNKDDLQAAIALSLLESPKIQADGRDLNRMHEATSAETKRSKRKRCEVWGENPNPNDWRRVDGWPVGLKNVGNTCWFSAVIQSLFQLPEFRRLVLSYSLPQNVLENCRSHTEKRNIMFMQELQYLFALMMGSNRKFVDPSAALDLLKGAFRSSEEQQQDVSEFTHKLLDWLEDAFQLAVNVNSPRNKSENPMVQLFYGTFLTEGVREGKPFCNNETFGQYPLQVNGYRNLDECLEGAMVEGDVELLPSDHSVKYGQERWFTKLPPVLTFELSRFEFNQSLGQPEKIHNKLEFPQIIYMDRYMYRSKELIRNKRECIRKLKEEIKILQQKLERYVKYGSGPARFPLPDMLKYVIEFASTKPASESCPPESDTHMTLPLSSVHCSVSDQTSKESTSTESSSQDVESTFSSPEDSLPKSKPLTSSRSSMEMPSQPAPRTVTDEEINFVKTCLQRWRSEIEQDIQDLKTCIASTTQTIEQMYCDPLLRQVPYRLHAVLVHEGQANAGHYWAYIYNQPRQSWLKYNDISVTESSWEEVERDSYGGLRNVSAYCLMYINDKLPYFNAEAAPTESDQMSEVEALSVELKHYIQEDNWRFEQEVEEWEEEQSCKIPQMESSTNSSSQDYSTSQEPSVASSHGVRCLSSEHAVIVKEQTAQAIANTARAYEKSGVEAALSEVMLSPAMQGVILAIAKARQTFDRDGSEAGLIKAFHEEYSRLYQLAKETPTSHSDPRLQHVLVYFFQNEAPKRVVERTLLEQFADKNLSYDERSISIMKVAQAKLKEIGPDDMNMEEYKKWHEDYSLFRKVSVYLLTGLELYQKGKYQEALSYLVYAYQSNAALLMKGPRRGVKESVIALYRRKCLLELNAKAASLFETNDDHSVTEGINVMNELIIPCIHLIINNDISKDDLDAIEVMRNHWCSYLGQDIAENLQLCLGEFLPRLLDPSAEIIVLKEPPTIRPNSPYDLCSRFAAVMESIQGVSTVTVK
# Summary of the method: as §1
# USP24, sequence (Q9UPU5 whole entry): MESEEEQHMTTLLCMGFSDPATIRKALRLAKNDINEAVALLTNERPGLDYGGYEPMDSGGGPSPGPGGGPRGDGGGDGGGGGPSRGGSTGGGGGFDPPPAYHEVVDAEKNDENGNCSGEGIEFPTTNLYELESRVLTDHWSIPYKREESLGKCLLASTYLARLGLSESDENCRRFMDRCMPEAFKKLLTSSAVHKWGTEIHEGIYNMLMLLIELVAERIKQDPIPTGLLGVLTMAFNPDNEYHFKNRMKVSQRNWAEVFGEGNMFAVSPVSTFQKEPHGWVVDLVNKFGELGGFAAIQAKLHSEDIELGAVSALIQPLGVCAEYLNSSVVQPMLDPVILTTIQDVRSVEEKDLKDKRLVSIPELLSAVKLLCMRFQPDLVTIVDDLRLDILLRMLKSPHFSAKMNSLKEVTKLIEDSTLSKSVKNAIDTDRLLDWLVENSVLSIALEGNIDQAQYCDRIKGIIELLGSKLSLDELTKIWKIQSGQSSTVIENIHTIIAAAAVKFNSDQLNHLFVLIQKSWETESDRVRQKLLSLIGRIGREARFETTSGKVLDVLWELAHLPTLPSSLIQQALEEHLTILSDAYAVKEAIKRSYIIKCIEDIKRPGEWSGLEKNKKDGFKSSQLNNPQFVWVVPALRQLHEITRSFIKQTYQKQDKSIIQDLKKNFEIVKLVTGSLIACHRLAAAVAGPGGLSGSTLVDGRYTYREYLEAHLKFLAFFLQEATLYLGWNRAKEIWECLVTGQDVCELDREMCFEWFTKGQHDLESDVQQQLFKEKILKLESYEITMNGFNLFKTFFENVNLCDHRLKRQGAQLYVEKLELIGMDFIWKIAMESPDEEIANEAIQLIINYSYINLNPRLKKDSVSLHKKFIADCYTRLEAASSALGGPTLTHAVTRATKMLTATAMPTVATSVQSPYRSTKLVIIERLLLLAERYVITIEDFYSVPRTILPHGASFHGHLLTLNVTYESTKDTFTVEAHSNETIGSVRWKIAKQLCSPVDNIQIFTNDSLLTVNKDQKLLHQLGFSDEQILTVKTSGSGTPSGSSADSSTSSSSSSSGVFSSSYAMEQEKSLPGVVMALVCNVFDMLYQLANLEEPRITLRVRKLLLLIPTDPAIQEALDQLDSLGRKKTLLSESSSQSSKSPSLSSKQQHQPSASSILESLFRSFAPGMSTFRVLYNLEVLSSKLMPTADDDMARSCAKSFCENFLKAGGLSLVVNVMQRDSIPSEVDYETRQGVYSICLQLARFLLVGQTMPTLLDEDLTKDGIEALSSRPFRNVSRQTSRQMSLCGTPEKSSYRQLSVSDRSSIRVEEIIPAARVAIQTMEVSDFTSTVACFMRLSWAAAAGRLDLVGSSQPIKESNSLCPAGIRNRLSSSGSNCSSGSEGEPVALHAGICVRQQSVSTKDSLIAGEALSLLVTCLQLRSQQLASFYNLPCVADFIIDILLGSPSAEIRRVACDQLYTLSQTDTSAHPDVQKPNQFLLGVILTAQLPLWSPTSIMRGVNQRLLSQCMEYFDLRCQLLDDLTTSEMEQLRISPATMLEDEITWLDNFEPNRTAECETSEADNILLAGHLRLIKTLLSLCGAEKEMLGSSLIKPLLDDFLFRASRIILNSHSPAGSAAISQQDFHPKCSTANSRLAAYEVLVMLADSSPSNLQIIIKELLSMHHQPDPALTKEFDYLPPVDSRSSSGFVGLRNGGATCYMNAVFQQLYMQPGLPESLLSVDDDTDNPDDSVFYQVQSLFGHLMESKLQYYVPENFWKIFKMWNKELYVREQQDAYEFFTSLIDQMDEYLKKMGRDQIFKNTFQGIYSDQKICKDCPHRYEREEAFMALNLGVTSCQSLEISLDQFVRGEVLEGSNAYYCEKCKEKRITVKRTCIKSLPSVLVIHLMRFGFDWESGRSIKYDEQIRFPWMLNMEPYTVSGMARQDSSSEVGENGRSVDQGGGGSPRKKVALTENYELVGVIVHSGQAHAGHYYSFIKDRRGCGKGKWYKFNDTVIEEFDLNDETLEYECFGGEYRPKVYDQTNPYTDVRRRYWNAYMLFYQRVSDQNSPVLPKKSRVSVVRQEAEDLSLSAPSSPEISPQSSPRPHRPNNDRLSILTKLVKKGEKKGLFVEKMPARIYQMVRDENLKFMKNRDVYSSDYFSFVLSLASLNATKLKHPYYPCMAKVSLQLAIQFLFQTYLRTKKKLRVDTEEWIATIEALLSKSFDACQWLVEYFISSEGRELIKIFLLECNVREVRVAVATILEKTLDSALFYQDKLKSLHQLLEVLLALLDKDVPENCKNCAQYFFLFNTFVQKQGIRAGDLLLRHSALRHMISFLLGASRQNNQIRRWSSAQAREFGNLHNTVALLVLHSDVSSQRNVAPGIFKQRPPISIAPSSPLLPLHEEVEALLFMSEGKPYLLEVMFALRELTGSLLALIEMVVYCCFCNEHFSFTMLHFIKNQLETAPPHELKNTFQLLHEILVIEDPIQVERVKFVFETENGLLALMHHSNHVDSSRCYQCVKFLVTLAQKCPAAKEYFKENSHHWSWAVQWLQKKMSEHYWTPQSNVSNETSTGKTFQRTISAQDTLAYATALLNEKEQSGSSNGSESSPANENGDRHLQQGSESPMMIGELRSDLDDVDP
structure (smiles),measurement,setting,value
O=C(CCl)N[C@H]1CC[C@@H](CO)CC1,log2 ratio of Biotin-Ahx-Ub-VS probe labelling,[1],-0.828
same,log2 ratio of Biotin-Ahx-Ub-VS probe labelling,[2],-0.256
same,log2 ratio of Biotin-Ahx-Ub-VS probe labelling,[3],-1.05 (active)
same,log2 ratio of Biotin-Ahx-Ub-VS probe labelling,[4],-0.739
same,log2 ratio of Biotin-Ahx-Ub-VS probe labelling,[5],-1.09 (active)
